Results reported in publication PMC5540273 (PLoS ONE, 2017).

Assays:
Details in all cases: concentration: 1 μM, replicates: in singlicate; n = 1
TAOK1 = system: TAOK1
TAOK2 = system: TAOK2
TAOK3 = system: TAOK3
TBK1 = system: TBK1
TEC = system: TEC
TESK1 = system: TESK1
TGFBR1 = system: TGFBR1
TGFBR2 = system: TGFBR2
TIE1 = system: TIE1
TIE2 = system: T1, TIE2
T1 construct: gene TEK

TLK1 = system: TLK1
TLK2 = system: TLK2
TNIK = system: TNIK
TNK1 = system: TNK1
TNK2 = system: TNK2
TNNI3K = system: TNNI3K
TRKA = system: T2, TRKA
T2 construct: gene NTRK1

TRKB = system: TRKB
TRKC = system: T3, TRKC
T3 construct: gene NTRK3

TRPM6 = system: TRPM6
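Further: KINOMEscan kinase panel screen.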

Row | Compound | %Inh (TAOK1) [%] | %Inh (TAOK2) [%] | %Inh (TAOK3) [%] | %Inh (TBK1) [%] | %Inh (TEC) [%] | %Inh (TESK1) [%] | %Inh (TGFBR1) [%] | %Inh (TGFBR2) [%] | %Inh (TIE1) [%] | %Inh (TIE2) [%] | %Inh (TLK1) [%] | %Inh (TLK2) [%] | %Inh (TNIK) [%] | %Inh (TNK1) [%] | %Inh (TNK2) [%] | %Inh (TNNI3K) [%] | %Inh (TRKA) [%] | %Inh (TRKB) [%] | %Inh (TRKC) [%] | %Inh (TRPM6) [%]
1 | COc1ccc2cc(-c3nc(-c4ccccc4C(C)C)[nH]c3-c3ccncc3)ccc2c1 [SB-660566] | 0 | 0 | 0 | 0 | 17 | 32 | 80 | 42 | 69 | 97 | 0 | 0 | 0 | 32 | 14 | 15 | 0 | 13 | 1 | 18
2 | O=C(Nc1n[nH]c2nc(-c3ccco3)c(Br)cc12)C1CCN(Cc2ccccc2)C1.O=C(O)[C@H](O)[C@@H](O)C(=O)O (stereo not shown) [SB-742034] | 0 | 0 | 10 | 18 | 8 | 23 | 0 | 21 | 0 | 17 | 5 | 6 | 17 | 13 | 6 | 0 | 48 | 17 | 0 | 1
3 | COC(=O)c1cccc(NC(=O)NC2CCN(c3ccnc(Nc4ccc(OC)cc4)n3)C2)c1 (stereo not shown) [GSK1379746] | 0 | 0 | 0 | 0 | 14 | 13 | 41 | 0 | 0 | 0 | 0 | 0 | 0 | 0 | 12 | 0 | 34 | 71 | 86 | 11
4 | COc1ccc(CSc2nnc(-c3ccc4ncsc4c3)o2)cc1C(F)(F)F | 31 | 9 | 0 | 13 | 0 | 3 | 5 | 19 | 0 | 19 | 0 | 7 | 0 | 0 | 0 | 0 | 0 | 0 | 13 | 0
5 | COC(=O)c1cccc(NC(=O)NC2CCN(c3ccnc(Nc4ccc(F)cc4)n3)C2)c1 (stereo not shown) [GSK1379725] | 0 | 0 | 0 | 0 | 0 | 15 | 0 | 0 | 0 | 0 | 0 | 0 | 0 | 0 | 17 | 2 | 9 | 58 | 82 | 0
6 | Fc1ccc(-c2nn3cccc(F)c3c2-c2ccncc2)cc1 [GW475620] | 0 | 0 | 0 | 22 | 0 | 4 | 17 | 11 | 7 | 1 | 0 | 0 | 32 | 0 | 12 | 0 | 15 | 0 | 2 | 0
7 | CS(=O)(=O)Cc1ccc(Nc2nccc(-c3c(-c4cccc(NC(=O)C5CCCCC5)c4)nn4ncccc34)n2)cc1 [GSK350559] | 11 | 0 | 0 | 29 | 29 | 10 | 0 | 0 | 3 | 0 | 16 | 0 | 0 | 29 | 13 | 0 | 39 | 16 | 27 | 0
8 | COc1ccc(Nc2nccc(N3CCC(NC(=O)C(C)c4ccc(Cl)cc4)CC3)n2)cc1 (stereo not shown) [GSK1379812] | 0 | 0 | 0 | 21 | 0 | 0 | 3 | 0 | 0 | 0 | 7 | 0 | 0 | 0 | 8 | 2 | 49 | 0 | 0 | 0
9 | COC(=O)C(Cc1ccccc1)NC(=O)NC1CCN(c2ccnc(Nc3ccc(F)cc3)n2)C1 (stereo not shown) [GSK1379714] | 0 | 0 | 0 | 21 | 0 | 16 | 20 | 0 | 16 | 0 | 10 | 0 | 6 | 0 | 4 | 0 | 98.2 | 23 | 25 | 0
10 | CNCc1ccc2nc(NC(=O)c3ccc(C(C)(C)C)cc3)cn2c1 | 100 | 22 | 93.2 | 0 | 2 | 0 | 3 | 2 | 6 | 4 | 0 | 0 | 8 | 0 | 1 | 6 | 39 | 58 | 28 | 1
11 | COc1ccc(-c2coc3ccc(-c4nnc(C)o4)cc23)cc1 | 0 | 0 | 0 | 30 | 0 | 8 | 3 | 43 | 0 | 40 | 12 | 6 | 0 | 0 | 0 | 0 | 0 | 0 | 0 | 0
